Several values for one entry are separate records, joined by “and”; a condition that tells them apart may be missing. Equal entries are not always repeated. Inconclusive results are not listed. Activity calls are given as the source filed them. Unless noted, the call rests on the fitted dose curve; in most records, active means well fitted curve in the direction sought with a large enough effect; inconclusive means small, poorly fitted or top-dose-only effect, or another doubt; inactive means no such curve, though single readings can be large; an effect the other way counts as inactive or inconclusive.
Tests used:
[1] = Cell Viability - MRC5 (AID 434; calls by dose curve;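 further: potency means the concentration at half of the fitted maximal effect; cells exposed to compound for 40 hours at 37 °C; potency reflects cytotoxicity seen as loss of intracellular ATP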); settings: MRC5 lung fibroblast viability, qHTS
Outline: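 AC50 values come from Hill-equation fits of intracellular ATP loss, measured by CellTiter-Glo luminescence. Normal lung fibroblasts (MRC5) had 40 hr compound treatment at 37 C, normalized between DMSO and 100 uM tamoxifen.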

[2] = Cellular Toxicity (caspase-3) HepG2 (AID 654); settings: HepG2 caspase-3 activation, luminescence; series mostly up to 92.2 µM;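 further: cells exposed to compound for 16 hours before reading; 0% = DMSO alone and 100% = caspase signal from 100 µM tamoxifen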
Outline: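 Luminescent Caspase-Glo 3/7 readout after 16 hr compound exposure of human hepatocellular carcinoma HepG2 cells at 37 °C; qHTS concentration-response, normalized DMSO = 0%, 100 uM tamoxifen = 100%; AC50 by standard Hill equation.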

[3] = Cellular Toxicity (caspase-3) HUV-EC-C (AID 656); settings: HUV-EC-C cells, caspase-3 activation (apoptosis); series mostly up to 92.2 µM
Outline: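 HUV-EC-C endothelial cells, 1000/well, were pre-incubated 5 hr at 37°C, then exposed to compounds for 16 hr at 37°C. Caspase-Glo 3/7 luminescence was read after 20 min at room temperature. AC50 came from Hill fits, normalized to DMSO and 100 uM tamoxifen.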

[4] = Cellular Toxicity (caspase-3) SHSY5Y (AID 657); settings: SH-SY5Y caspase-3 activation; series mostly up to 91.7 µM
Outline: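 SH-SY5Y human neuroblastoma cells (1500/well) were treated with compounds for 16 h at 37 °C, then Caspase-Glo 3/7 luminescence was read after 1 h at room temperature. Data normalized to DMSO and 10 uM staurosporine; AC50 from Hill fits.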

[5] = Cellular Toxicity (caspase-3) BJ (AID 658); settings: BJ fibroblasts, luminescence; Potency: caspase-3 activation; series mostly up to 91.7 µM
Outline: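 Caspase-Glo 3/7 luminescence, read 1 hr after reagent at room temperature, in normal BJ fibroblasts exposed 16 hours at 37 °C. AC50 values from Hill-equation concentration-response, scaled between DMSO basal and 10 uM staurosporine as 100%.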

[6] = Cellular Toxicity (caspase-3) MRC-5 (AID 659); settings: MRC-5 cells, luminescence, normalized: DMSO 0%, 10 µM staurosporine 100%; series mostly up to 91.7 µM
Outline: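 Luminescent Caspase-Glo 3/7 read-out (1 h, room temperature) after a 16 h, 37 °C compound exposure of MRC-5 lung fibroblasts at 1500 cells/well. Concentration-response AC50 from Hill equation; 0% DMSO, 100% 10 uM staurosporine.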

[7] = Cellular Toxicity (caspase-3) Mesangial (AID 660); settings: mesangial cells, normalized: DMSO 0%, 100 µM tamoxifen 100%; series mostly up to 91.7 µM;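 further: combined caspase 3 and 7 activity read by Caspase-Glo luminescence; cells exposed to compound for 16 h before the caspase read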
Outline: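 Luminescent Caspase-Glo 3/7 readout (aminoluciferin substrate cleavage, 20 min RT) after 16 h compound exposure at 37 °C of normal human mesangial cells. Signal increase normalized between DMSO basal and 100 uM tamoxifen; Hill-equation AC50.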

[8] = Cellular Toxicity (caspase-3) SK-N-SH (AID 661); settings: SK-N-SH caspase-3 activation, qHTS, DMSO as zero, staurosporine as full; series mostly up to 91.7 µM
Outline: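 Luminescent Caspase-Glo 3/7 read-out after 16 hr compound exposure of SK-N-SH neuroblastoma cells at 37 °C. Signal increase normalized to DMSO (basal) and 10 uM staurosporine (100%); AC50 from Hill equation fits of qHTS concentration-response data.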

[9] = Cellular Toxicity (caspase-3) H-4-II-E (AID 663); settings: H-4-II-E rat hepatoma; Potency: caspase-3 activation; series mostly up to 92.2 µM;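 further: cells exposed to compound for 16 hr before readout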
Outline: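 Caspase 3/7 activation measured by luminescent aminoluciferin substrate cleavage after 16 hr compound treatment of H-4-II-E cells in complete medium. Increase normalized between DMSO (basal) and 100 uM tamoxifen (100%); Hill-equation AC50 from concentration-response.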

[10] = Cellular Toxicity (caspase-3) Hek293 (AID 664); settings: HEK293 caspase-3 activation, DMSO = 0%, 100 µM tamoxifen = 100%; at 92.2 µM (top of the series);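 further: cells exposed to compound for 16 h at 37 °C before readout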
Outline: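 Luminescent Caspase-Glo 3/7 readout (aminoluciferin release) in HEK293 cells after 16 h compound treatment, 37 °C. Normalization: DMSO = basal, 100 uM tamoxifen = 100% stimulation. Concentration-response fitted with standard Hill equation for AC50.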

[11] = Cellular Toxicity (caspase-3) N2a (AID 665); settings: N2a cells, luminescence, normalized: DMSO 0%, 10 µM staurosporine 100%; series mostly up to 92.2 µM;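 further: compound exposure lasted 16 h at 37 °C before readout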
Outline: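 Luminescent Caspase-Glo 3/7 readout in N2a mouse neuroblastoma cells after 16 h compound exposure at 37 °C. Signal scaled to DMSO (basal) and 10 uM staurosporine (100%). Concentration-response fitted with Hill equation for AC50.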

[12] = Cellular Toxicity (caspase-3) Renal Proximal Tubule (AID 667); settings: renal proximal tubule cells, primary cells freshly taken from rat; Potency: caspase-3 activation; series mostly up to 91.7 µM;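 further: cells exposed to compound for 16 hours at 37 °C before detection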
Outline: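 Primary rat proximal tubule cells, 1000/well, 5 h plating at 37 °C, then compound 16 h at 37 °C. Caspase-Glo 3/7 reagent, 1 h RT, luminescence. Normalized to DMSO (basal) and 10 uM staurosporine (100%); Hill-fit AC50.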

[13] = MultiTox-Fluor Cytotoxicity Assay - LYMP1-001 - Dead Cells (AID 946); settings: LYMP1-001 lymphoblastoid cells, dead-cell protease fluorescence; series mostly up to 92.2 µM
Outline: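 Cytotoxicity as increased dead-cell protease fluorescence (bis-AAF-R110, 485/520 nm), read 60 min after MultiTox-Fluor reagent. Human lymphoblastoid line exposed 16 h; Hill-fitted AC50, with DMSO as 0% and 15 uM tetraoctylammonium bromide as 100%.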

[14] = MultiTox-Fluor Cytotoxicity Assay - LYMP1-003 - Live Cells (AID 962); settings: LYMP1-003 lymphoblastoid cells, MultiTox-Fluor live-cell protease fluorescence; series mostly up to 92.2 µM;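 further: 0% = DMSO only and full loss = 92 µM tetraoctylammonium bromide; cytotoxic hits lower the live-cell protease signal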
Outline: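 Readout: live-cell fluorescence (Ex/Em=405/510) from GF-AFC cleavage after 60 min MultiTox-Fluor reagent at room temperature. Lymphoblastoid LYMP1-003 cells, 16 hr compound treatment, 37 C. Concentration-response fitted to standard Hill equation for AC50.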

[15] = Cell Viability - LYMP1-003 - Assay at 24 hr (AID 963); settings: LYMP1-003 lymphoblastoid cell viability; series mostly up to 92.2 µM;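 further: plate controls were DMSO only for no effect and tetraoctylammonium bromide positive control for full effect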
Outline: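 CellTiter-Glo luminescence (intracellular ATP) read after 24 hr, 37 C compound exposure of 2500 LYMP1-003 human lymphoblastoid cells/well in complete medium; qHTS concentration series; AC50 via standard Hill equation.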

[16] = qHTS Assay for Identification of Small Molecule Inducers of Hypoxia Response (AID 2120; active means well fitted curve in the direction sought with a large enough effect in the signal ratio, with a control signal flat, not every such curve was filed as active; the % refers to the signal ratio; further: 0% is about no effect); settings: hypoxia response reporter cells, beta-lactamase ratio readout; series mostly up to 104 µM
Outline: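 Read-out: CCF4 FRET emission ratio 460nm/530nm (excitation 405nm), converted to %Activity, with AC50 fitted across a compound titration. ME-180 cells carried an HRE-driven beta-lactamase reporter; compound exposure 17 h, 37 degrees C.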

[17] = target: Peroxisome proliferator-activated receptor alpha (Homo sapiens) (UniProt Q07869); test: qHTS assay for small molecule agonists of the peroxisome proliferator-activated receptor alpha (PPARalpha) signaling pathway (AID 651778); settings: PathHunter PPARalpha complementation, chemiluminescence, 6 h; max response: stronger effect = higher value; further: % of control where 0% means no effect
Outline: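 Chemiluminescence from complemented enzyme reported PPARalpha activation in cells after 6 hr of compound treatment at 37 C. The detection reagent was incubated for 60 min at room temperature, and compounds were scored as agonists.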

[18] = qHTS assay for small molecule agonists of the antioxidant response element (ARE) signaling pathway measured by Nrf2-dependant transcriptional activity - cell viability counter screen (AID 720653; active means well fitted curve in the direction sought with a large enough effect in the repeat runs; an effect the other way counts as inactive or inconclusive; further: on the % scale 0 is the no-effect control and ±100 the full control effect); settings: ARE-bla HepG2 viability, CellTiter-Glo ATP luminescence, 16 h; max response: stronger effect = lower value
Outline: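 Cytotoxicity counter screen: intracellular ATP quantified by CellTiter-Glo luminescence in the same ARE-bla HepG2 plates, after 16 h compound exposure and a 2 h beta-lactamase substrate step.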

[19] = qHTS assay for cell viability of HEK293 cells (AID 743288); settings: ATP luminescence (CellTiter-Glo), 18 h; max response: stronger effect = lower value; further: on the % scale 0 is the no-effect control and ±100 the full control effect; nearly all actives have a fitted effect of over 50% in size
Outline: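 After 18 h compound exposure at 37 C, parental HEK293 cells (2,000/well) are lysed with CellTiter-Glo and luminescence is read following 30 min at room temperature.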

[20] = qHTS assay for cell viability of the p53RE-bla HCT-116 cell line (AID 743292); settings: p53RE-bla HCT-116 viability, ATP luminescence, 16 h; series mostly up to 95 µM; further: on the % scale 0 is the no-effect control and ±100 the full control effect; nearly all actives have a fitted effect of over 55% in size
Outline: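 Viability of compound-treated p53RE-bla HCT-116 cells is taken from ATP-dependent luciferase luminescence. Treatment lasts 16 h at 37 C after a 5 h settling period; detection follows 30 min at room temperature.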

Sequence of Peroxisome proliferator-activated receptor alpha (Homo sapiens) (Q07869 whole entry, looked up): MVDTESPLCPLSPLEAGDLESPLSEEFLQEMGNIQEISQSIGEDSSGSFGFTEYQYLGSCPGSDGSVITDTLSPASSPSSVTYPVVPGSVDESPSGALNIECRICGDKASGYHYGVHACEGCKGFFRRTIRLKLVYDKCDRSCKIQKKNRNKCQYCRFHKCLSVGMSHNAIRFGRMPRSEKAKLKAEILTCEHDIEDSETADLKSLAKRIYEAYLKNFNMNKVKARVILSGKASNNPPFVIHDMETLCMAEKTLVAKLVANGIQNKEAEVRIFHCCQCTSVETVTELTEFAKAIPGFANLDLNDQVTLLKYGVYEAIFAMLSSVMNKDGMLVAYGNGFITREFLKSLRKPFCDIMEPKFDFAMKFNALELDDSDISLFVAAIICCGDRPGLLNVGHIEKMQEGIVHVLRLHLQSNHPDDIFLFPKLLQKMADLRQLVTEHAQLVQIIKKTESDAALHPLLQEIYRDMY

Cc1cccnc1
inactive: Potency [1] > 92 µM | Potency [2] | Potency [3] | Potency [4] | Potency [5] | outcome [6] | outcome [7] | outcome [8] | Potency [9] | caspase-3 activation [10] -1.09% | outcome [11] | Potency [12] | Potency [13] | Potency [14] | Potency [15] | Potency [16] | max response [17] -1.1% | max response [18] -3.56% | max response [19] -8.35% | Potency [20]

CCCCC(CC)COC(=O)COc1ccc(Cl)cc1Cl (stereo not given)
inactive: Potency [1] > 92 µM | Potency [2] | Potency [3] | Potency [4] | Potency [5] | outcome [6] | outcome [7] | outcome [8] | Potency [9] | caspase-3 activation [10] 1.58% | outcome [11] | Potency [12] | Potency [13] | Potency [14] | Potency [15] | Potency [16] | max response [17] -1.4% and -1.03% | max response [18] -8.61% and -1.82% | max response [19] -3.29% and 2.38% | Potency [20]

Nc1cc(C(=O)O)c(O)c(S(=O)(=O)O)c1
inactive: Potency [1] > 92 µM | Potency [2] | Potency [3] | Potency [4] | Potency [5] | outcome [6] | outcome [7] | outcome [8] | Potency [9] | caspase-3 activation [10] 0.407% | outcome [11] | Potency [12] | Potency [13] | Potency [14] | Potency [15] | Potency [16] | max response [17] -5.08% | max response [18] 2.52% | max response [19] -1.32% | Potency [20]

Nc1cnn([C@@H]2O[C@H](CO)[C@@H](O)[C@H]2O)c(=O)n1
inactive: Potency [1] > 92 µM | Potency [2] | Potency [3] | Potency [4] | Potency [5] | outcome [6] | outcome [7] | outcome [8] | Potency [9] | caspase-3 activation [10] -2.69% | outcome [11] | Potency [12] | Potency [13] | Potency [14] | Potency [15] | Potency [16] | max response [17] -1.23% | max response [18] 20.2% | max response [19] 3.95% | Potency [20]

C=Cc1cccc(C)c1
inactive: Potency [1] > 92 µM | Potency [2] | Potency [3] | Potency [4] | Potency [5] | outcome [6] | outcome [7] | outcome [8] | Potency [9] | caspase-3 activation [10] -0.822% | outcome [11] | Potency [12] | Potency [13] | Potency [14] | Potency [15] | Potency [16] | max response [17] -4.17% | max response [18] 10.9% | max response [19] 2.72% | Potency [20]

COc1ccc(C)cc1N
inactive: Potency [1] > 92 µM | Potency [2] | Potency [3] | Potency [4] | Potency [5] | outcome [6] | outcome [7] | outcome [8] | Potency [9] | caspase-3 activation [10] 0.602% | outcome [11] | Potency [12] | Potency [13] | Potency [14] | Potency [15] | Potency [16] | max response [17] -6.24% | max response [18] -10.4% | max response [19] -15% | Potency [20]

Reference: PubChem BioAssay (NCATS)
